Data published in ChEMBL document CHEMBL1961873, “Compounds: GSK PKIS; Assays: Nanosyn kinase panel” (2012).

Key:
[1] = biological target: Sphingosine kinase 1 (Homo sapiens) (UniProt Q9NYA1); details: at 1 µM;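 also: mean SPHK1 inhibition value reported from the GSK PKIS kinase panel screen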
[2] = biological target: T1, Sphingosine kinase 2 (Homo sapiens) (UniProt Q9NRA0); details: at 0.1 µM
T1 sequence (whole entry): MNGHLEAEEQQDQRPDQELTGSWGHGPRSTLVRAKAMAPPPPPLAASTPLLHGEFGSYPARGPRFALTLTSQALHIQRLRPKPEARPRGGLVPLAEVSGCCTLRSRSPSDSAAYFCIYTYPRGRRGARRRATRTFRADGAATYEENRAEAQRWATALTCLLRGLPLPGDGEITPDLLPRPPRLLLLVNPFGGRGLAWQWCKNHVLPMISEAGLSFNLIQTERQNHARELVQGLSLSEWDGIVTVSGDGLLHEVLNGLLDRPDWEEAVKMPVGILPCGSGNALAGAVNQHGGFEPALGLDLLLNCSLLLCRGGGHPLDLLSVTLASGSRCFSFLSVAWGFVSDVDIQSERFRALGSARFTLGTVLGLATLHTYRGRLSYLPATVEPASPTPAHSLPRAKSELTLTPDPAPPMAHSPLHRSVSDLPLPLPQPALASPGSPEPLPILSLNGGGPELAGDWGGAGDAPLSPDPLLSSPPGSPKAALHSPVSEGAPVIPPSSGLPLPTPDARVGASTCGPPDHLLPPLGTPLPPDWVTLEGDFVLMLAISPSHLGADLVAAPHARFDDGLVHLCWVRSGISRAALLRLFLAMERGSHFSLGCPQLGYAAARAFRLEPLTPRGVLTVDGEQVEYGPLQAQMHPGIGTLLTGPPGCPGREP

[3] = biological target: T1, Sphingosine kinase 2 (Homo sapiens); details: at 1 µM
[4] = biological target: Casein kinase II subunit alpha (Homo sapiens) (UniProt P68400); details: at 0.1 µM
Sequence of Casein kinase II subunit alpha (Homo sapiens) (P68400 whole entry, looked up): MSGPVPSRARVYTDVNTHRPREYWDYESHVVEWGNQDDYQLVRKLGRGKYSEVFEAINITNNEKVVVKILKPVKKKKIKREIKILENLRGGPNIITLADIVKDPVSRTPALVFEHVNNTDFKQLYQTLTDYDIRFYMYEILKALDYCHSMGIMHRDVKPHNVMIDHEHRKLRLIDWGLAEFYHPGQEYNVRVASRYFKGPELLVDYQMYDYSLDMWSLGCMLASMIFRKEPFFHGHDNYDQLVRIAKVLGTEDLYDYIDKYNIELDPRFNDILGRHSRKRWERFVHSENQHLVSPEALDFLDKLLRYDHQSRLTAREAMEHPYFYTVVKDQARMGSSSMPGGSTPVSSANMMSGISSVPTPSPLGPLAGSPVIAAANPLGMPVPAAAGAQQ

[5] = biological target: Casein kinase II subunit alpha (Homo sapiens) (UniProt P68400); details: at 1 µM
[6] = biological target: T2, Inhibitor of nuclear factor kappa-B kinase subunit alpha (Homo sapiens) (UniProt O15111); details: at 0.1 µM
T2 sequence (whole entry): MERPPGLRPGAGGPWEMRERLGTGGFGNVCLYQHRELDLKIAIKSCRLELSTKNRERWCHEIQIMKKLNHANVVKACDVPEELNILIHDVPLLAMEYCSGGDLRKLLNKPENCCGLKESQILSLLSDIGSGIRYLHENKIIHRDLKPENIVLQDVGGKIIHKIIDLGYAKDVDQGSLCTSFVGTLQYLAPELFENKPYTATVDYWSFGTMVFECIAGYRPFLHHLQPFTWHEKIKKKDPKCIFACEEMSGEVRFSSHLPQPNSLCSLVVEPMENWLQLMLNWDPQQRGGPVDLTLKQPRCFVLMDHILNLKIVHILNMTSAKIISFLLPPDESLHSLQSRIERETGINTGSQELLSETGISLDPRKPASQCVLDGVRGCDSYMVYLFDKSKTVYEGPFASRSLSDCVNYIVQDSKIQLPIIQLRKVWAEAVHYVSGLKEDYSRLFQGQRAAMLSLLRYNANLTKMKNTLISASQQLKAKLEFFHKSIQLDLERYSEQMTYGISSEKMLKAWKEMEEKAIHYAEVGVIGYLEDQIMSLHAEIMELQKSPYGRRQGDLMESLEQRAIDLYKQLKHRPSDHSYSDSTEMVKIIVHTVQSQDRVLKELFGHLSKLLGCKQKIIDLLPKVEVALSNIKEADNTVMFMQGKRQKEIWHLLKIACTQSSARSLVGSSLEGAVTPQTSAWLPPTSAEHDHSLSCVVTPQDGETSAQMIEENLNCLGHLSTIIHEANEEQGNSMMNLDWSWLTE

[7] = biological target: T2, Inhibitor of nuclear factor kappa-B kinase subunit alpha (Homo sapiens); details: at 1 µM
[8] = biological target: T3, Inhibitor of nuclear factor kappa-B kinase subunit beta (Homo sapiens) (UniProt O14920); details: at 0.1 µM
T3 sequence (whole entry): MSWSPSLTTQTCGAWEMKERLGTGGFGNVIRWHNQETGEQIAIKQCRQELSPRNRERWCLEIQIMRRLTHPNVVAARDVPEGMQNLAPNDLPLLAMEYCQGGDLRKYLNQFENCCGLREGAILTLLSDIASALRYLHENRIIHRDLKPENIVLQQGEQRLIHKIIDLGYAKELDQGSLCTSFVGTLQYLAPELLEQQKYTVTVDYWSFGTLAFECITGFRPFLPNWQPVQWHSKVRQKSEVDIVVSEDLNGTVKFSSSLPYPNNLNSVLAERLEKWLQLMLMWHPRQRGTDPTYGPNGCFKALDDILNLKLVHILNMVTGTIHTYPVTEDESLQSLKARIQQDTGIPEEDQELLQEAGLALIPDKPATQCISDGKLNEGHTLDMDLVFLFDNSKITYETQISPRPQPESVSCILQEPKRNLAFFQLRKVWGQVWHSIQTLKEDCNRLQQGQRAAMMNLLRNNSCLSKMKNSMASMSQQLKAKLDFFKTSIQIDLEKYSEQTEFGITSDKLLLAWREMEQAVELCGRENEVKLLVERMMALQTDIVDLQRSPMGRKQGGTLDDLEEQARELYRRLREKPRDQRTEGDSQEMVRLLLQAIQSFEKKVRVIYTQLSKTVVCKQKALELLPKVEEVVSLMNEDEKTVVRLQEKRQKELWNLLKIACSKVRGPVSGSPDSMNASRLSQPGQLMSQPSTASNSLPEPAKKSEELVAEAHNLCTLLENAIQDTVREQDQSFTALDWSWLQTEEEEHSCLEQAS

[9] = biological target: T3, Inhibitor of nuclear factor kappa-B kinase subunit beta (Homo sapiens); details: at 1 µM
[10] = biological target: T4, Inhibitor of nuclear factor kappa-B kinase subunit epsilon (Homo sapiens) (UniProt Q14164); details: at 0.1 µM
T4 sequence (whole entry): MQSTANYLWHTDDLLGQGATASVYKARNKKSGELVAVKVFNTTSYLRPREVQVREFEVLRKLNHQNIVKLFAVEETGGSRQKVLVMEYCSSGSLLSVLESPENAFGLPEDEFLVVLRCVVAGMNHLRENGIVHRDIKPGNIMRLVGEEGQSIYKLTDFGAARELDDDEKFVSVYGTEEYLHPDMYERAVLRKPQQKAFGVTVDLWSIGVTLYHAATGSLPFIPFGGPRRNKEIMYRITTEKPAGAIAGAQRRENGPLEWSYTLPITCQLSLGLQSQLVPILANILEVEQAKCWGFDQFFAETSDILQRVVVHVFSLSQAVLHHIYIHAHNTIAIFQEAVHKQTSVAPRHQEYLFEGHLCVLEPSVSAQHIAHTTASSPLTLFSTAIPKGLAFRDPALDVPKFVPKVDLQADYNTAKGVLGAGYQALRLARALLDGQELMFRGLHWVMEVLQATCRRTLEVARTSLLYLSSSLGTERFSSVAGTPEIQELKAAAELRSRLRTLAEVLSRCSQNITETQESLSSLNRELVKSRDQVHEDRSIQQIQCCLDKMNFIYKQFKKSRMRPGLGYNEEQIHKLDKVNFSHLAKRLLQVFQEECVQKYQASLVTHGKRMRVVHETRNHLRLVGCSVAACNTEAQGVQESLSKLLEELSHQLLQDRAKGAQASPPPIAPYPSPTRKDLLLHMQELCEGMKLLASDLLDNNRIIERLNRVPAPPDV

[11] = biological target: T4, Inhibitor of nuclear factor kappa-B kinase subunit epsilon (Homo sapiens); details: at 1 µM
[12] = biological target: T5, Serine/threonine-protein kinase Nek1 (Homo sapiens) (UniProt Q96PY6); details: at 0.1 µM
T5 sequence (whole entry): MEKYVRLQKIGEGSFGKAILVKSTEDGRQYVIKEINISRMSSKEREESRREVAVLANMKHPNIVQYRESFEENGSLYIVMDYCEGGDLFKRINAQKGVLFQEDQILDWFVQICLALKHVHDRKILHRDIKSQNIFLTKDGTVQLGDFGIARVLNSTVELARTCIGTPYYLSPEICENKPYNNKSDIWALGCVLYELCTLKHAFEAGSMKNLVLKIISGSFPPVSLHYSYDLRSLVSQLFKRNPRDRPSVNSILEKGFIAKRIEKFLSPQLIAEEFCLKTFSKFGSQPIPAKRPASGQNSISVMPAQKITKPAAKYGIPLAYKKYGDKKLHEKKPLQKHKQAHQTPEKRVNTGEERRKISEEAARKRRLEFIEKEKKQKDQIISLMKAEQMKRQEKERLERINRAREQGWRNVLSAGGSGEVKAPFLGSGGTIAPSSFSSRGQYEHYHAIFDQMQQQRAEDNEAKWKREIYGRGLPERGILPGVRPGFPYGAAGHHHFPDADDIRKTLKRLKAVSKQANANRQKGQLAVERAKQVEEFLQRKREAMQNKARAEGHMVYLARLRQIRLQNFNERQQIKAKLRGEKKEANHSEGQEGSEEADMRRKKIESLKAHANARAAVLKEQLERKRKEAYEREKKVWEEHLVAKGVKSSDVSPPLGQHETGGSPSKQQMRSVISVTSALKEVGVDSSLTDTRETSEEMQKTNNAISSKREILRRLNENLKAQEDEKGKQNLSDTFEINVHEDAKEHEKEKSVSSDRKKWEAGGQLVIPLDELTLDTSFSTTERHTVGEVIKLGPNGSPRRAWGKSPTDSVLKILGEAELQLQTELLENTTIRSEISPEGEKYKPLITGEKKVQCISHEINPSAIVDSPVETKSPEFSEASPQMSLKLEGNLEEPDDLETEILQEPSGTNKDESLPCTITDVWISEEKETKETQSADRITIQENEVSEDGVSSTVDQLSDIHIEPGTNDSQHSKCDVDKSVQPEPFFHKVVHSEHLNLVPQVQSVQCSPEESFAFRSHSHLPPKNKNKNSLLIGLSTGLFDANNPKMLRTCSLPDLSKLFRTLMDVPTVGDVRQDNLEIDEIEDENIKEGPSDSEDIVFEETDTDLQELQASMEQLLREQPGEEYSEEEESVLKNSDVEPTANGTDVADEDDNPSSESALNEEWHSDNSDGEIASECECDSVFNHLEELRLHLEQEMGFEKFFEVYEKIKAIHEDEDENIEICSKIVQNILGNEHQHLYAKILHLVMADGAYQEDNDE

[13] = biological target: T5, Serine/threonine-protein kinase Nek1 (Homo sapiens); details: at 1 µM
[14] = biological target: T6, Serine/threonine-protein kinase Nek2 (Homo sapiens) (UniProt P51955); details: at 0.1 µM
T6 sequence (whole entry): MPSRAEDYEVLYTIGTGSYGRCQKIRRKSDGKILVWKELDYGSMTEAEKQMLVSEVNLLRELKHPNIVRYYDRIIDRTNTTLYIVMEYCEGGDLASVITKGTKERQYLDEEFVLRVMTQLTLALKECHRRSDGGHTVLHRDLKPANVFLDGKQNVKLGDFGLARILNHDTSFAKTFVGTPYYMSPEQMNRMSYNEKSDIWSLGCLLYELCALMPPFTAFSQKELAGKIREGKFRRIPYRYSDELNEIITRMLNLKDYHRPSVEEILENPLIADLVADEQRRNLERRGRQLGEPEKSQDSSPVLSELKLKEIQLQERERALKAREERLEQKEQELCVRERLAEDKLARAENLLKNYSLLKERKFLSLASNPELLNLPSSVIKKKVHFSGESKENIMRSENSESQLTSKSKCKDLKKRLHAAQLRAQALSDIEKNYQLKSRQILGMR

[15] = biological target: T6, Serine/threonine-protein kinase Nek2 (Homo sapiens); details: at 1 µM
[16] = biological target: Serine/threonine-protein kinase Nek6 (Homo sapiens) (UniProt Q9HC98); details: at 0.1 µM
Sequence of Serine/threonine-protein kinase Nek6 (Homo sapiens) (Q9HC98 whole entry): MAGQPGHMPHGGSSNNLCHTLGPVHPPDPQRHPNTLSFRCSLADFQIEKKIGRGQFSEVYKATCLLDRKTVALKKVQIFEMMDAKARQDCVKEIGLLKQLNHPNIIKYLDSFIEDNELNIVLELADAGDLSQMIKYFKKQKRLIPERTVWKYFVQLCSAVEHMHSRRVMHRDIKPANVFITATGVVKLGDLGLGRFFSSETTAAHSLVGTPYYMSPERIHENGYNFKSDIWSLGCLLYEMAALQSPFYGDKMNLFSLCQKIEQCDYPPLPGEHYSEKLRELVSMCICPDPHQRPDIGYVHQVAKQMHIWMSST

[17] = biological target: Serine/threonine-protein kinase Nek6 (Homo sapiens) (UniProt Q9HC98); details: at 1 µM
[18] = biological target: Serine/threonine-protein kinase Nek7 (Homo sapiens) (UniProt Q8TDX7); details: at 0.1 µM
Sequence of Serine/threonine-protein kinase Nek7 (Homo sapiens) (Q8TDX7 whole entry, looked up): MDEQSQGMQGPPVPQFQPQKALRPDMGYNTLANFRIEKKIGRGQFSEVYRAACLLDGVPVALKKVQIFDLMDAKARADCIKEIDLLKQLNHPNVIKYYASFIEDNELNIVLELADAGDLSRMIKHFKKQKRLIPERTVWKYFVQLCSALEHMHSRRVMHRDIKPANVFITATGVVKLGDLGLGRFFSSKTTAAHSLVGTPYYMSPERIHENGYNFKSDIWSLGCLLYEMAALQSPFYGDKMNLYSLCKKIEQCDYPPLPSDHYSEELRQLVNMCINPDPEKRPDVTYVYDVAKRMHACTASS

[19] = biological target: Serine/threonine-protein kinase Nek7 (Homo sapiens) (UniProt Q8TDX7); details: at 1 µM
[20] = biological target: T7, Serine/threonine-protein kinase Nek9 (Homo sapiens) (UniProt Q8TD19); details: at 0.1 µM;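 also: reported value is the mean percent inhibition of NEK9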
T7 sequence (whole entry): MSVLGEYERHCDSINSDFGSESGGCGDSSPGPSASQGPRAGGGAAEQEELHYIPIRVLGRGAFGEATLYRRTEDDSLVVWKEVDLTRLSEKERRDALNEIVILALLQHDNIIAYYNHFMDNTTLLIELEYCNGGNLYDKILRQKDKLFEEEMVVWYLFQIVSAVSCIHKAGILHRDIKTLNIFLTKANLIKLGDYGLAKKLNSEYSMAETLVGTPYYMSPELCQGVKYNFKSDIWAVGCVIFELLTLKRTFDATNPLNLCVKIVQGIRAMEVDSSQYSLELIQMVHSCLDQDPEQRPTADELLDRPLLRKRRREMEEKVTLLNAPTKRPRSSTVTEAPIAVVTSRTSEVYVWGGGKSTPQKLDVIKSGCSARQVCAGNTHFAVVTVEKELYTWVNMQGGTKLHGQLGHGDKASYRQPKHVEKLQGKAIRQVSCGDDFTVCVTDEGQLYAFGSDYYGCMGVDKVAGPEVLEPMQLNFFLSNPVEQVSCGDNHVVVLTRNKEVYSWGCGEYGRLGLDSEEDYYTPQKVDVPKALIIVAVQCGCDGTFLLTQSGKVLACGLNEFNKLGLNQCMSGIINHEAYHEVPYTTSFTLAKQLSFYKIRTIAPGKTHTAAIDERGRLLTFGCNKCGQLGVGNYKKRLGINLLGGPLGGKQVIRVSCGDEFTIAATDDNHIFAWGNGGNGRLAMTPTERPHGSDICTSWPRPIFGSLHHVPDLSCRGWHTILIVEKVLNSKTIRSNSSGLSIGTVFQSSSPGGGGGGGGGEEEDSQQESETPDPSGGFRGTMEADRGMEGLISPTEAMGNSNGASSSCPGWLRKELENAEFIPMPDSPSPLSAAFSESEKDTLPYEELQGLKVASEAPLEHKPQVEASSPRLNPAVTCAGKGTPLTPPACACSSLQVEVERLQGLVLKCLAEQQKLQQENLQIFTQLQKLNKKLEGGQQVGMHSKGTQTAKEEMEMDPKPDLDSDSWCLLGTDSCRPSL

Sequence of Sphingosine kinase 1 (Homo sapiens) (Q9NYA1 whole entry): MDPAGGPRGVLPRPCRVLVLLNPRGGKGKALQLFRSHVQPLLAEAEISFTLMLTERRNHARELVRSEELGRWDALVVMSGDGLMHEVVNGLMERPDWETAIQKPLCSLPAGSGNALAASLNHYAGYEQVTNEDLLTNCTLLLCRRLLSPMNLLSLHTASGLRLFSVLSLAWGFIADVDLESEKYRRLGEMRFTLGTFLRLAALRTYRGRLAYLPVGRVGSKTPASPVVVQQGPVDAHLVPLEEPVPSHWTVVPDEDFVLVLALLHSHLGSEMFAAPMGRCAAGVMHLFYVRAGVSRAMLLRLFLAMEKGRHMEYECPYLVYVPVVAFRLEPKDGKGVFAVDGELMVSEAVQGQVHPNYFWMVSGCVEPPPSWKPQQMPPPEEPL

## Fc1ccc(-c2ncn(C3CCNCC3)c2-c2ccnc(Oc3ccc(F)c(F)c3)n2)cc1
[1]
  inhibition: -0.78%
[2]
  inhibition: 1.4%
[3]
  inhibition: -2.94%
[4]
  inhibition: 1.69%
[5]
  inhibition: 3.12%
[6]
  inhibition: -1.24%
[7]
  inhibition: 3.68%
[8]
  inhibition: 6.9%
[9]
  inhibition: 5.72%
[10]
  inhibition: 6.6%
[11]
  inhibition: 4.67%
[12]
  inhibition: 2.19%
[13]
  inhibition: 0.52%
[14]
  inhibition: 5.55%
[15]
  inhibition: 4.23%
[16]
  inhibition: 0.84%
[17]
  inhibition: 2.1%
[18]
  inhibition: 3.19%
[19]
  inhibition: 6.72%
[20]
  inhibition: 6.39%
